The values below come from paper PMC7862700, “An all-to-all approach to the identification of sequence-specific readers for epigenetic DNA modifications on cytosine”.

Holding throughout (assay): DAPPL (digital affinity profiling via proximity ligation, sequencing); 10 mM Tris-HCl pH 7.5, 50 mM NaCl, 1 mM DTT, 4% glycerol, room temperature, 30 min; GST-TFs on glutathione beads, 16-mer random dsDNA library, 0.1% formaldehyde crosslink after washing; high values mean tight binding
What all share (conditions): protein: recombinant; tags: N-terminal GST; dsDNA, one strand shown

One experiment concerns the target T1, ERF (Homo sapiens, UniProt P50548 1-548).
T1 sequence: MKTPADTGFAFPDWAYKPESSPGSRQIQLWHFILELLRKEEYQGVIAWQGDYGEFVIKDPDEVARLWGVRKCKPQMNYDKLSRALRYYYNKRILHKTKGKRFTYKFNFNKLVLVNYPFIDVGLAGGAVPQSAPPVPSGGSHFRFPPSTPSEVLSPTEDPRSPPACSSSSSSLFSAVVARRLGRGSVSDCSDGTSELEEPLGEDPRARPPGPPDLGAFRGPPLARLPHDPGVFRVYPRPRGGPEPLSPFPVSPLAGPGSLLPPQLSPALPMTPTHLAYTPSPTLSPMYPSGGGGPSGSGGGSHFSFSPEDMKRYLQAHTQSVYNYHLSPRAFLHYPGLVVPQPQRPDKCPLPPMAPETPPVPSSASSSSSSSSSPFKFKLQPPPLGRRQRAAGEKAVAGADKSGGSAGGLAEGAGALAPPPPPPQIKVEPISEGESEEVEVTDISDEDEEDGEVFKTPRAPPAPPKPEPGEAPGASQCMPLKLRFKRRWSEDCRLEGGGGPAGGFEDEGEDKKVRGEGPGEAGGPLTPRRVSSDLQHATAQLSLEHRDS
In short, it runs like this: (§1)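 Human transcription factors carrying a GST fusion were produced in yeast, bound to glutathione beads, tagged with DNA barcodes and pooled together with a tag-only sample. Each pool was held with 200 nmole of a random double-stranded 16-mer DNA library in Tris/NaCl/DTT/glycerol buffer for 30 min at room temperature, then washed, crosslinked in 0.1% formaldehyde, proximity-ligated with BsaI/T4 ligase (1 h, 37 °C), PCR-amplified and sequenced on an Illumina NextSeq500. Binding signal is the read frequency of each hexamer for a given factor divided by its frequency in the tag-only sample.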

The target in the next experiment is T2, ETV3L (Homo sapiens, UniProt Q6ZN32 1-361).
T2 sequence: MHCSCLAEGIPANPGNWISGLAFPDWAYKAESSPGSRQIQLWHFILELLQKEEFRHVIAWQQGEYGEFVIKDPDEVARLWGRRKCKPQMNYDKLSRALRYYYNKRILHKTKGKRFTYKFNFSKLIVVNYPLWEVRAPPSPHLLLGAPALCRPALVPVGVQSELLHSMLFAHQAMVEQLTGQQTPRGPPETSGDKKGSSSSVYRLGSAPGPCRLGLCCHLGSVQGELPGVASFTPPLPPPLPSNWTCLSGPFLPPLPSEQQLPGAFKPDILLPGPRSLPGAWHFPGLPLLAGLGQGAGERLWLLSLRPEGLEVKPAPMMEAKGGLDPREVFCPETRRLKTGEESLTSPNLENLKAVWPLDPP
In short, it runs like this: as §1

In the next experiment the target is T3, ETS2 (Homo sapiens, UniProt P15036 1-469).
T3 sequence: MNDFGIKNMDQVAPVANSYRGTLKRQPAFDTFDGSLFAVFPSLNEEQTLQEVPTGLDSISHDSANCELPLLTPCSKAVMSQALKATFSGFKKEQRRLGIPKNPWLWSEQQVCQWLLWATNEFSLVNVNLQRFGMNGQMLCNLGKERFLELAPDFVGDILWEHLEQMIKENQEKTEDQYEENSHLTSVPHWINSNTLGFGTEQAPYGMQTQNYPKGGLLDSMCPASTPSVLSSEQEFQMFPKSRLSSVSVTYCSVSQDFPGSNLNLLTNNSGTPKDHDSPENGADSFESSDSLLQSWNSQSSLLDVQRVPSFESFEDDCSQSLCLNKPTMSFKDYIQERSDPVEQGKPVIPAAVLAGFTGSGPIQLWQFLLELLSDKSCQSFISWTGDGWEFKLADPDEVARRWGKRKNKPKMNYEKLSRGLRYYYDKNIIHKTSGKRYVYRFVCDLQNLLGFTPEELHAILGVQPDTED
In short, it runs like this:
as §1

The target of the next experiment is T4, SPDEF (Homo sapiens, UniProt O95238 1-335).
T4 sequence: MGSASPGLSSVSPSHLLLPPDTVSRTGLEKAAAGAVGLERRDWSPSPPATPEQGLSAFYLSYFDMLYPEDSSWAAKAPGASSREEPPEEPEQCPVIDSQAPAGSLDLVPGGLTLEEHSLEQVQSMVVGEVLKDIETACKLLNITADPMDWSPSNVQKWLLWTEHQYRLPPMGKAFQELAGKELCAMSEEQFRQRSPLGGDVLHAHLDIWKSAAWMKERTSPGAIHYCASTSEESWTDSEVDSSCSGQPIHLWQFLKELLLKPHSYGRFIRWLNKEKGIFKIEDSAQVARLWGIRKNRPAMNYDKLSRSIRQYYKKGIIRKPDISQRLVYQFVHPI
In short, it runs like this:
as §1

A further experiment addresses T5, ETV7 (Homo sapiens, UniProt Q9Y603 1-341).
T5 sequence: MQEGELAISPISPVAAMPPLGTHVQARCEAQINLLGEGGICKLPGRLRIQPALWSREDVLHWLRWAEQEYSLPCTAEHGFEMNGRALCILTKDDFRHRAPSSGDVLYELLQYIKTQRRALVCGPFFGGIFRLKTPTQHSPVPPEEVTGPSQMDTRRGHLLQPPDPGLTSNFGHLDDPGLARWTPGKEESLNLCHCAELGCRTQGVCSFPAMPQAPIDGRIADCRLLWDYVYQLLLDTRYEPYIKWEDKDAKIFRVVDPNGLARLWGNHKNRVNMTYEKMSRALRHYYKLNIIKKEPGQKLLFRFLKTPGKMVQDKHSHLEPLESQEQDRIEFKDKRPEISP
In short, it runs like this: as §1

The target of another experiment is T6, ELF5 (Homo sapiens, UniProt Q9UKW6-2 1-255).
T6 sequence: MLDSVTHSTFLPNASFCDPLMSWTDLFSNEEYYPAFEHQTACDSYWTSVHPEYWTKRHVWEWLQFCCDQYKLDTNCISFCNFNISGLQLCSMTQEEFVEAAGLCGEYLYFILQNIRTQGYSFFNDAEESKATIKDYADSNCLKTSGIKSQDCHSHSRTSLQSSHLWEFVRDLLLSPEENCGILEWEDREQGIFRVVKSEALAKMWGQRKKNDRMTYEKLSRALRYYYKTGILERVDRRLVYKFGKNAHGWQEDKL
In short, it runs like this: as §1

The target of a further experiment is T7, ETV3 (Homo sapiens, UniProt P41162-2 1-143).
T7 sequence: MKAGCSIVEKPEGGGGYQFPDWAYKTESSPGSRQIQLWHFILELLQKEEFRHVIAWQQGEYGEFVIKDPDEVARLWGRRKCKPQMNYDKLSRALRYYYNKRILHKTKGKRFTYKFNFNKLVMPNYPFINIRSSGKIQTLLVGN
In short, it runs like this: as §1

The target in another experiment is ETV6 (Homo sapiens, UniProt P41212 1-452). In short, it runs like this:
as §1

ETV6, sequence (P41212 whole entry): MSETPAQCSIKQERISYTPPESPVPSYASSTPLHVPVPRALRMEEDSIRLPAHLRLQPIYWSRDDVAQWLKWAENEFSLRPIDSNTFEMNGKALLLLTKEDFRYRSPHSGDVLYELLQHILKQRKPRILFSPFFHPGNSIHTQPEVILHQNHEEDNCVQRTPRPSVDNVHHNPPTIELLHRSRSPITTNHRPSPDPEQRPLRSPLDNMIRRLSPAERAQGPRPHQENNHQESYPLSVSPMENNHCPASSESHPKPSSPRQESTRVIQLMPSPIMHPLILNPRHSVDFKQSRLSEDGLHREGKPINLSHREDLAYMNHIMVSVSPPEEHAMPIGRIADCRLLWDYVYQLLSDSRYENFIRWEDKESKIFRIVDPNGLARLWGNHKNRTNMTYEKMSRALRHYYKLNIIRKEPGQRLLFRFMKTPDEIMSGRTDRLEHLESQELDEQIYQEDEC

In the case of ACTCGT, the binding signal with ERF is 1.25 fold enrichment (6-mer frequency, TF over GST control); with ETV3L, 1.26 fold enrichment (6-mer frequency, TF over GST control); with ETS2, 1.27 fold enrichment (6-mer frequency, TF over GST control); in the experiment with SPDEF, 1.14 fold enrichment (6-mer frequency, TF over GST control); in the experiment with ETV7, 1.26 fold enrichment (6-mer frequency, TF over GST control); with ELF5 it was 1.24 fold enrichment (6-mer frequency, TF over GST control). The binding signal with ETV3 was 1.21 fold enrichment (6-mer frequency, TF over GST control); in the experiment with ETV6, 1.16 fold enrichment (6-mer frequency, TF over GST control).

TTATAT: the binding signal is 1.23 fold enrichment (6-mer frequency, TF over GST control) with ERF; 1.37 fold enrichment (6-mer frequency, TF over GST control) in the experiment with ETV3L; 1.39 fold enrichment (6-mer frequency, TF over GST control) in the experiment with ETS2; 1.4 fold enrichment (6-mer frequency, TF over GST control) with SPDEF; 1.38 fold enrichment (6-mer frequency, TF over GST control) with ETV7; 1.28 fold enrichment (6-mer frequency, TF over GST control) with ELF5. The binding signal with ETV3 is 1.44 fold enrichment (6-mer frequency, TF over GST control); in the experiment with ETV6, 1.36 fold enrichment (6-mer frequency, TF over GST control).

In the case of AATGTA, the binding signal with ERF was 1.14 fold enrichment (6-mer frequency, TF over GST control); in the experiment with ETV3L it was 1.1 fold enrichment (6-mer frequency, TF over GST control); in the experiment with ETS2, 1.25 fold enrichment (6-mer frequency, TF over GST control); in the experiment with SPDEF it was 1.2 fold enrichment (6-mer frequency, TF over GST control); with ETV7, 1.15 fold enrichment (6-mer frequency, TF over GST control); with ELF5 it was 1.21 fold enrichment (6-mer frequency, TF over GST control). Also, the binding signal was 1.17 fold enrichment (6-mer frequency, TF over GST control) with ETV3 and 1.15 fold enrichment (6-mer frequency, TF over GST control) with ETV6.

For the sequence GTTAAC, the binding signal in the experiment with ERF is 1.12 fold enrichment (6-mer frequency, TF over GST control); with ETV3L, 1.14 fold enrichment (6-mer frequency, TF over GST control); with ETS2, 1.22 fold enrichment (6-mer frequency, TF over GST control); with SPDEF it was 1.23 fold enrichment (6-mer frequency, TF over GST control); with ETV7, 1.24 fold enrichment (6-mer frequency, TF over GST control); in the experiment with ELF5 it was 1.22 fold enrichment (6-mer frequency, TF over GST control). Moreover, the binding signal was 1.27 fold enrichment (6-mer frequency, TF over GST control) with ETV3 and 1.18 fold enrichment (6-mer frequency, TF over GST control) in the experiment with ETV6.

Take TCTTGA: the binding signal with ERF is 1.49 fold enrichment (6-mer frequency, TF over GST control); in the experiment with ETV3L it was 1.32 fold enrichment (6-mer frequency, TF over GST control); with ETS2, 1.28 fold enrichment (6-mer frequency, TF over GST control); with SPDEF, 1.25 fold enrichment (6-mer frequency, TF over GST control); with ETV7, 1.22 fold enrichment (6-mer frequency, TF over GST control); in the experiment with ELF5 it was 1.3 fold enrichment (6-mer frequency, TF over GST control). The binding signal with ETV3 was 1.18 fold enrichment (6-mer frequency, TF over GST control); with ETV6, 1.24 fold enrichment (6-mer frequency, TF over GST control).

On to CTAACT, for which the binding signal with ERF was 1.32 fold enrichment (6-mer frequency, TF over GST control); with ETV3L it was 1.19 fold enrichment (6-mer frequency, TF over GST control); in the experiment with ETS2, 1.35 fold enrichment (6-mer frequency, TF over GST control); in the experiment with SPDEF it was 1.24 fold enrichment (6-mer frequency, TF over GST control); with ETV7, 1.29 fold enrichment (6-mer frequency, TF over GST control); with ELF5, 1.21 fold enrichment (6-mer frequency, TF over GST control). Moreover, the binding signal with ETV3 is 1.24 fold enrichment (6-mer frequency, TF over GST control); in the experiment with ETV6 it was 1.29 fold enrichment (6-mer frequency, TF over GST control).

Turning to CCTGGA, the binding signal with ERF was 1.32 fold enrichment (6-mer frequency, TF over GST control); in the experiment with ETV3L it was 1.49 fold enrichment (6-mer frequency, TF over GST control); in the experiment with ETS2, 1.52 fold enrichment (6-mer frequency, TF over GST control); with SPDEF, 1.57 fold enrichment (6-mer frequency, TF over GST control); in the experiment with ETV7, 1.34 fold enrichment (6-mer frequency, TF over GST control); in the experiment with ELF5 it was 1.74 fold enrichment (6-mer frequency, TF over GST control). In addition, the binding signal with ETV3 was 1.37 fold enrichment (6-mer frequency, TF over GST control); with ETV6, 1.44 fold enrichment (6-mer frequency, TF over GST control).
